Records with an inconclusive call do not appear. Calls of active or inactive are those of the source. The calls were made as follows: active = hit-call score of the fitted dose curve at least 0.9, where 1 is the maximum; inconclusive = response in the unintended direction; inactive = score below 0.9.

Data on 37 molecules can be found in PubChem BioAssay (EPA / NIEHS).

Sequence of AR (gene 367) (P10275 whole entry, looked up): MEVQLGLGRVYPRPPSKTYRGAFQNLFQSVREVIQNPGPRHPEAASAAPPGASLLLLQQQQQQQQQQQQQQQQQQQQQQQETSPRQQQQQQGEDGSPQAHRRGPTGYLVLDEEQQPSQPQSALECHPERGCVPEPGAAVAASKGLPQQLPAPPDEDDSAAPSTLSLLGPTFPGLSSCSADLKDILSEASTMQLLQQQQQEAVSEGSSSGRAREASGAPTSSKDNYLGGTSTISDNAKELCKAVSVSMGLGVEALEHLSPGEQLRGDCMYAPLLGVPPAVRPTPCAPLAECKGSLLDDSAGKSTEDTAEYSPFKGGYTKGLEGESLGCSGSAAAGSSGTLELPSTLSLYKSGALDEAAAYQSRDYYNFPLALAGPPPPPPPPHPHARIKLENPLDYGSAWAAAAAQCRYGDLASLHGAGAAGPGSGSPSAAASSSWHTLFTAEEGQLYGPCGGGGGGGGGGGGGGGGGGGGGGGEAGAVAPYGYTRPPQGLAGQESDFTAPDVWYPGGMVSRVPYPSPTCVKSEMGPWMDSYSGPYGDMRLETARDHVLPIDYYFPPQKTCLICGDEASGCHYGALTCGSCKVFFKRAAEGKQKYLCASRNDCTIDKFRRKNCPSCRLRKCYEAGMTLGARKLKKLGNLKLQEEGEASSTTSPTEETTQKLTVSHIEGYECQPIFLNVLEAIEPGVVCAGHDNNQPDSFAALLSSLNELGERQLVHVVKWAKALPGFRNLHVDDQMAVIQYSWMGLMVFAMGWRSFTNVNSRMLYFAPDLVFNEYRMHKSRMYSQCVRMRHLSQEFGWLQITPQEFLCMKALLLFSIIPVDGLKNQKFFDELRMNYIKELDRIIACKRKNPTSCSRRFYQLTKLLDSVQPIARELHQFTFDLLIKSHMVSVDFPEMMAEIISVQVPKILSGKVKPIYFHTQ

Test system in the first assay: not listed separately
Nature of the assay: ACEA_ER_AUC_viability: ACEA Biosciences xCELLigence Real-Time Cell Analysis on Estrogen Receptor Agonism for Viability (AID 2283782).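 Also: continuous compound exposure with impedance area under curve over 80 h; hit means loss of impedance signal meaning reduced cell growth or viability.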 The method in brief:
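T-47D; phenol red-free RPMI1640 + 10% CS-FBS; 8 conc., 1:4 serial, max 100 uM final, ≤0.5% DMSO; n = 2; continuous exposure; impedance monitored to 80 h post-dose; AUC vs DMSO.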
For the molecule `CCC(CC)CO`, the molecule was classed as inactive.

With `COC(=O)c1ccc(C(=O)OC)cc1`, the call was inactive.

As a reminder, the AC50 is the concentration at which the activity in the assay is half-maximal. On to `CCCCCCOc1ccc(O)cc1`, for which the AC50 was 67.3 µM (active).

Turning to `CCCCCCOC(C)=O`, the AC50 was 38.5 µM (active).

With `CCCCCC#CC(=O)OC`, the AC50 was 50 µM (active).

`O=S1(=O)CC=CC1`: the result was inactive.

Turning to `c1ccc2scnc2c1`, the outcome was inactive.

For the molecule `N[C@@H](CCC(=O)O)C(=O)O`, the molecule was called inactive.

Regarding `CC1COC(=O)O1` (stereo not drawn), the result was inactive.

For `CCCCOCC(C)OCC(C)O` (stereo not drawn), the molecule was called inactive.

`CC1(C)CC(N)CC(C)(CN)C1` (stereo not drawn): the outcome was inactive.

On to `CC(=O)OC/C=C(C)/C=C/C=C(C)/C=C/C1=C(C)CCCC1(C)C`, for which the AC50 was 68.5 µM (active).

As to `CC(=N[Si](C)(C)C)O[Si](C)(C)C`, the outcome was inactive.

As to `CC/C(=C(\c1ccccc1)c1ccc(OCCN(C)C)cc1)c1ccccc1`, the AC50 is 17.7 µM (active) [middle of 5 runs].

As for `Brc1cc(Br)cc(Br)c1`, the molecule was called inactive.

Turning to `CC(CCO)CC(C)(C)C` (stereo not drawn), the molecule was called inactive.

On to `O=C(Nc1cccc(Cl)c1)OCC#CCCl`, for which the AC50 was 56.3 µM (active).

Regarding `C=COCC1CCC(COC=C)CC1` (stereo not drawn), the molecule was called inactive.

In the case of `CCOC(=O)C=Cc1ccccc1`, the result was inactive.

For `C1COCO1`, the outcome was inactive.

Turning to `CCCCCCCC1CCCC1=O` (stereo not drawn), the result was inactive.

For `CC(C)(CO)CO`, the outcome was inactive.

For the molecule `CCCCCCCCCCCCCC(=O)OCC`, the AC50 was 50 µM (active).

Consider `O=[N+]([O-])c1cc(N(CCO)CCO)ccc1NCCO`, for which the molecule was classed as inactive.

`CCCCCCCCCC(=O)OCC`: the call was inactive.

On to `CCC(C)(C)C1CCC(OC)CC1` (stereo not drawn), for which the molecule was classed as inactive.

As to `CC1=CC[C@@H]2C[C@H]1C2(C)C`, the AC50 is 18.7 µM (active).

As for `O=S1(=O)CC(Cl)(Cl)C(Cl)(Cl)C1`, the AC50 is 1.42 µM (active).

The target of the next assay is AR (gene 367) (UniProt P10275). Nature of the assay: ACEA_AR_agonist_80hr: ACEA Biosciences xCELLigence Real-Time Cell Analysis on Androgen Receptor Agonism for Proliferation (AID 2283783).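 Also: hits increase impedance growth signal above DMSO baseline.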 A digest of the protocol:
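Androgen-driven proliferation in 22Rv1 cells is tracked as electrical impedance, taken 80 h after continuous exposure to compound (eight concentrations, 1:4 steps, maximum 100 uM final). Activity is fitted in the positive direction with DMSO as baseline.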
Turning to `CCC(C)(C)C1CCC(=O)CC1`, the outcome was inactive.

For `CC1COC(=O)O1` (stereo not drawn), the call was inactive.

For the molecule `CC(C)(CO)CO`, the call was inactive.

Test system in a further assay: not listed separately
Description: STM_H9_NormalizedViability: Cytotoxicity Assessment at 120 hours in the Stemina devTOX quickPredict H9 human embryonic stem cell (hESC)-based Assay (AID 2283784). A digest of the protocol: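 Undifferentiated H9 hESCs kept pluripotent were exposed to compound, with media and chemical replaced every 24h. CellTiter-Fluor protease-substrate fluorescence was background-corrected and normalized per plate to the 0.1% DMSO vehicle; signal loss indicates reduced viability.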
Take `COC(=O)c1ccc(C(=O)OC)cc1`: the outcome was inactive.

Take `CCCCCCOC(C)=O`: the result was inactive.

Regarding `CCCCOCCOCCOCCO`, the outcome was inactive.

On to `CC(=O)OC/C=C(C)/C=C/C=C(C)/C=C/C1=C(C)CCCC1(C)C`, for which the AC50 is 87.5 µM (active).

Turning to `O=C(O)c1ccccc1O`, the AC50 was 7090 µM (active).

With `CCOC(=O)C=Cc1ccccc1`, the result was inactive.

For another assay, the target named is AR (gene 367) (UniProt P10275). Description: ACEA_AR_antagonist_80hr: ACEA Biosciences xCELLigence Real-Time Cell Analysis on Androgen Receptor Antagonism for Proliferation (AID 2283787).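 Also: 22Rv1 human prostate cancer cells with growth followed by electrical impedance; hits lower the impedance growth signal relative to DMSO.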 The method in brief:
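Growth-kinetic antagonist readout in 22Rv1 cells, taken 80 h after continuous compound exposure. Activity fitted as signal loss relative to DMSO negative control.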
With `CCCCCCOc1ccc(O)cc1`, the half-maximal activity concentration (AC50) is 13.3 µM (active).

`COC(=O)c1cccc(C(=O)OC)c1`: the molecule was called inactive.

Turning to `CCC(C)(C)C1CCC(=O)CC1`, the molecule was classed as inactive.

As for `CCCCCCCCCCOC(=O)c1ccccc1C(=O)OCCCCCCCC`, the molecule was called inactive.

As for `CC1COC(=O)O1` (stereo not drawn), the molecule was called inactive.

Take `CC1=CCC(C(C)(C)O)CC1` (stereo not drawn): the concentration at half-maximal activity (AC50) was 7.98 µM (active).

With `CC(=O)N(C)C`, the result was inactive.

`CC(C)(C)c1cccc(O)c1`: the call was inactive.

As to `CC(CCO)CC(C)(C)C` (stereo not drawn), the outcome was inactive.

As to `CC(C)(CO)CO`, the molecule was classed as inactive.

As to `COc1cc(OC)c2ccc(=O)oc2c1`, the AC50 is 3.3 µM (active).
